In PubChem BioAssay (EPA / NIEHS):
Records with an inconclusive call do not appear. The source made the active and inactive calls. Rule for the calls, unless noted: active = hit-call score of the fitted dose curve at least 0.9, where 1 is the maximum; inactive = score below 0.9.

Experiments:
[1] = read-out: Monocyte Chemoattractant Protein-1 (MCP1), CCL2 (gene 6347); assay: BSK_LPS_MCP1: BioMAP Diversity Plus: LPS Assay for Monocyte Chemoattractant Protein-1 (MCP1) Biomarker Activity (AID 2283081); settings: primary human HUVEC with PBMC; actives raise or lower the signal;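 for AC50: secreted MCP-1 protein quantified by ELISA in culture supernatant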
How it was run: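 Human umbilical vein endothelial cells co-cultured with PBMC, LPS-stimulated; secreted MCP-1 measured by ELISA 24 h after compound addition. Bidirectional curve fitting against DMSO baseline; SRB total-protein staining in parallel cultures for cytotoxicity.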

[2] = BSK_LPS_PGE2: BioMAP Diversity Plus: LPS Assay for Prostaglandin E2 (PGE2) Biomarker Activity (AID 2283082); settings: primary human HUVEC with PBMC; actives raise or lower the signal;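 for AC50: secreted prostaglandin E2 measured by ELISA in LPS-stimulated co-culture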
How it was run: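 HUVEC plus PBMC co-culture stimulated with LPS; secreted PGE2 quantified by ELISA 24 h after chemical dosing. Activity fitted bidirectionally against DMSO as negative control and baseline; parallel SRB total-protein staining served as cytotoxicity check.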

[3] = read-out: Macrophage colony-stimulating factor (MCSF), CSF1 (gene 1435); assay: BSK_LPS_MCSF: BioMAP Diversity Plus: LPS Assay for Macrophage colony-stimulating factor (MCSF) Biomarker Activity (AID 2283083); settings: primary human HUVEC with PBMC; actives raise or lower the signal
How it was run: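 HUVEC–PBMC co-culture, M-CSF measured by ELISA 24 h after chemical dosing. Fitted in both directions relative to DMSO as negative control; overt cytotoxicity assessed by SRB total-protein staining in parallel cultures.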

[4] = read-out: Tissue Factor, F3 (gene 2152); assay: BSK_LPS_TissueFactor: BioMAP Diversity Plus: LPS Assay for Tissue Factor Biomarker Activity (AID 2283084); settings: primary human HUVEC with PBMC; actives raise or lower the signal
How it was run: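 Human umbilical vein endothelial cells co-cultured with PBMC were dosed with compound. Cell-surface CD142 was measured by ELISA 24 h later. Activity was fitted bidirectionally against DMSO, with SRB total-protein staining in parallel cultures for cytotoxicity.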

[5] = read-out: Tumor necrosis factor (Homo sapiens) (UniProt P01375); assay: BSK_LPS_TNFa: BioMAP Diversity Plus: LPS Assay for Tumour Necrosis Factor alpha (TNFa) Biomarker Activity (AID 2283085); settings: primary human HUVEC with PBMC; actives raise or lower the signal
How it was run: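 Human umbilical vein endothelial cells co-cultured with PBMC were exposed to test chemical and TNFa measured by ELISA 24 h after dosing. Bidirectional curve fitting was done relative to DMSO as negative control and baseline.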

[6] = read-out: Vascular cell adhesion molecule 1 (VCAM1), VCAM1 (gene 7412); assay: BSK_LPS_VCAM1: BioMAP Diversity Plus: LPS Assay for Vascular cell adhesion molecule 1 (VCAM1) Biomarker Activity (AID 2283086); settings: primary human HUVEC with PBMC; actives raise or lower the signal
How it was run: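 Human umbilical vein endothelial cells co-cultured with peripheral blood mononuclear cells under LPS stimulation were exposed to test chemical for 24 h. VCAM-1 levels were then measured by ELISA, with bidirectional curve fitting relative to DMSO as negative control and baseline.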

CD40, CD40 (gene 958) = assay: BSK_SAg_CD40: BioMAP Diversity Plus: SAg Assay for CD40 Biomarker Activity (AID 2283088); settings: primary human HUVEC with PBMC; actives raise or lower the signal
How it was run: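 HUVEC plus PBMC co-culture, superantigen-activated, with CD40 read by ELISA 24 h after dosing. Curves fitted in both directions against DMSO. Overt cytotoxicity checked by parallel SRB total-protein staining.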

CD69, CD69 (gene 969) = assay: BSK_SAg_CD69: BioMAP Diversity Plus: SAg Assay for CD69 Biomarker Activity (AID 2283089); settings: primary human HUVEC with PBMC; actives raise or lower the signal;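 for AC50: cell surface CD69 protein quantified by ELISA with fluorescence detection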
How it was run: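 ELISA, fluorescence read-out: CD69 on human umbilical vein endothelial cell + PBMC co-culture, 24 h post-dosing. Gain or loss of signal fitted bidirectionally against DMSO baseline.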

[7] = read-out: Monocyte Chemoattractant Protein-1 (MCP1), CCL2 (gene 6347); assay: BSK_SAg_MCP1: BioMAP Diversity Plus: SAg Assay for Monocyte Chemoattractant Protein-1 (MCP1) Biomarker Activity (AID 2283090); settings: primary human HUVEC with PBMC; actives raise or lower the signal
How it was run: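 MCP-1 levels in the endothelial–PBMC SAg co-culture were quantified by ELISA at 24 h post-dosing; both increases and decreases versus DMSO scored. Cytotoxicity monitored by SRB total protein in parallel cultures.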

[8] = read-out: E-selectin (Homo sapiens) (UniProt P16581); assay: BSK_SAg_Eselectin: BioMAP Diversity Plus: SAg Assay for Eselectin Biomarker Activity (AID 2283091); settings: primary human HUVEC with PBMC; actives raise or lower the signal
How it was run: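 Human umbilical vein endothelial cells co-cultured with peripheral blood mononuclear cells, SAg system. E-selectin is measured by ELISA 24 h after dosing and fitted bidirectionally against DMSO. Cytotoxicity is checked by SRB staining of parallel cultures.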

[9] = read-out: Monokine induced gamma interferon (MIG), CXCL9 (gene 4283); assay: BSK_SAg_MIG: BioMAP Diversity Plus: SAg Assay for Monokine induced gamma interferon (MIG) Biomarker Activity (AID 2283092); settings: primary human HUVEC with PBMC; actives raise or lower the signal
How it was run: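 ELISA readout of MIG/CXCL9; primary human umbilical vein endothelial cells co-cultured with peripheral blood mononuclear cells; 24 h post-dose; gain/loss fit vs DMSO baseline.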

[10] = BSK_SAg_PBMCCytotoxicity: PBMC Cytotoxicity Assessment in the BioMAP Diversity Plus: SAg Assay (AID 2283093); settings: primary human HUVEC with PBMC;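 note: PBMC viability measured as Alamar Blue reduction fluorescence at 546/580 nm; fitted both ways against DMSO so a hit may be loss or gain of signal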;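 for AC50: PBMC superantigen activated with SEB plus TSST-1 one hour after compound addition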
How it was run: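 Compound added to 75,000 PBMC/well for 1 h; SEB and TSST-1 then added at 20 ng/mL final each; 90 h incubation; Alamar Blue 6 h; read 546/580 nm ex/em. Activity fitted bidirectionally relative to DMSO baseline.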

[11] = BSK_SAg_SRB: Viability Assessment in the BioMAP Diversity Plus: SAg Assay (AID 2283096); settings: primary human HUVEC with PBMC;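 note: cells read one day after compound addition; hits may be either gain or loss of signal compared with DMSO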
How it was run: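 Total protein by sulforhodamine B staining, 24 h after dosing, in HUVEC–PBMC co-culture; DMSO-referenced bidirectional fitting.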

[12] = biological target: human CYP19A1, CYP19A1 (gene 1588) (UniProt P11511); assay: NVS_ADME_hCYP19A1: NovaScreen (NVS) CYP450-related Enzyme Activity (ADME) Assay for human CYP19A1 (AID 2283098; active = hit-call score of the fitted dose curve at least 0.9, where 1 is the maximum;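 note: potency for inhibitors seen as loss of fluorescent enzyme signal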)
How it was run: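 Biochem, cell-free; recombinant enzyme + specific substrate; fluorescence intensity at 0.5 h post-dose; 10 uM duplicate primary, conc. series for actives; acetonitrile = negative control/baseline; positive and negative controls on every plate.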

[13] = read-out: Interleukin-8 (IL8), CXCL8 (gene 3576); assay: BSK_SAg_IL8: BioMAP Diversity Plus: SAg Assay for Interleukin-8 (IL8) Biomarker Activity (AID 2283094); settings: primary human HUVEC with PBMC; actives raise or lower the signal
How it was run: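 Human umbilical vein endothelial cells co-cultured with peripheral blood mononuclear cells; IL-8 measured by ELISA 24 h after chemical dosing. Bidirectional concentration-response fitting used DMSO as negative control and activity baseline.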

[14] = biological target: human CYP2D6, CYP2D6 (gene 1565) (UniProt P10635); assay: NVS_ADME_hCYP2D6: NovaScreen (NVS) CYP450-related Enzyme Activity (ADME) Assay for human CYP2D6 (AID 2283107; active = hit-call score of the fitted dose curve at least 0.9, where 1 is the maximum)
How it was run: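 Cell-free assay using recombinant human CYP2D6 expressed in insect cells, with a fluorogenic substrate read after 1 h. Primary screen in duplicate at 10 uM; actives followed up in concentration series. Loss of signal fitted relative to acetonitrile.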

[15] = BSK_SAg_Proliferation: Cell Proliferation Assessment in the BioMAP Diversity Plus: SAg Assay (AID 2283095); settings: primary human HUVEC with PBMC;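 note: relative cell number as total protein by SRB absorbance in sub-confluent culture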
How it was run: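 Human umbilical vein endothelial cells co-cultured with peripheral blood mononuclear cells; total protein measured by sulforhodamine B staining (0.1% SRB after 10% TCA fixation), absorbance at 560 nm, at 96 h. Bidirectional fit against DMSO baseline.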

Measured: AC50

E-selectin (Homo sapiens), sequence (P16581 whole entry, looked up): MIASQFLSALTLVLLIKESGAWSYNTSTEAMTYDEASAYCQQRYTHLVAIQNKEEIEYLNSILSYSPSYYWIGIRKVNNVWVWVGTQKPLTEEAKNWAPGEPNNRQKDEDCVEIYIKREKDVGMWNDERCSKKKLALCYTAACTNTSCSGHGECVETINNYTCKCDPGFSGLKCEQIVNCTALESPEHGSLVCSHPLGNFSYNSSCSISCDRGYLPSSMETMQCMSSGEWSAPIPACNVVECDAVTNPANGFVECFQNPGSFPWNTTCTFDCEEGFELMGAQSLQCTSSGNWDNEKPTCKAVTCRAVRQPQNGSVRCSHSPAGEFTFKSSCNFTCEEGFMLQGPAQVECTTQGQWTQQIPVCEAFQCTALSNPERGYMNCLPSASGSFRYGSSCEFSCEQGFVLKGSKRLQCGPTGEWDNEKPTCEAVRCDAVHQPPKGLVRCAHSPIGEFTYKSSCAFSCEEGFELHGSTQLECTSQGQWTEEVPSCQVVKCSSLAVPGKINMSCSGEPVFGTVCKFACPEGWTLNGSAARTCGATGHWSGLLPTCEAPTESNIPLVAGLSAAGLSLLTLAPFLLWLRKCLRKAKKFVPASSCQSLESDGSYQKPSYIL
Tumor necrosis factor (Homo sapiens), sequence (P01375 whole entry, looked up): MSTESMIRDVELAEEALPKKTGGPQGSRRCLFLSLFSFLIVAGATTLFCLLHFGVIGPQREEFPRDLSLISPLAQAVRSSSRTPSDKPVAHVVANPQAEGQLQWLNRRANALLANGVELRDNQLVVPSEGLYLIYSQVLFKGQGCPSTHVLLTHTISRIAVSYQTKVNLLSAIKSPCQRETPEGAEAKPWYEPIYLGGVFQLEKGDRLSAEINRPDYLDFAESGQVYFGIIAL
human CYP2D6, CYP2D6 (gene 1565), sequence (P10635 whole entry, looked up): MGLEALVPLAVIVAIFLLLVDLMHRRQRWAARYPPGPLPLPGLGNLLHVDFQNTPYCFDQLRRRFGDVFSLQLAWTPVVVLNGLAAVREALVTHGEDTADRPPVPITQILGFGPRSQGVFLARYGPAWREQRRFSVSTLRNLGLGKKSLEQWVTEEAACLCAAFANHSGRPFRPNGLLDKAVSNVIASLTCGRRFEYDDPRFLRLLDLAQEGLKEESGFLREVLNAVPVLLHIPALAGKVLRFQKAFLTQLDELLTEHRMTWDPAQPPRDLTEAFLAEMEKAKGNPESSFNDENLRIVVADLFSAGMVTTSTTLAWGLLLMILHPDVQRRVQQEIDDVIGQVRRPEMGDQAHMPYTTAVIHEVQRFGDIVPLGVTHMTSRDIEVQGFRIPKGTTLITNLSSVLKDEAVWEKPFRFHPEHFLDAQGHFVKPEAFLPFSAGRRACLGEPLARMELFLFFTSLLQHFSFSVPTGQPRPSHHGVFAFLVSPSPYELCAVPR
human CYP19A1, CYP19A1 (gene 1588), sequence (P11511 whole entry, looked up): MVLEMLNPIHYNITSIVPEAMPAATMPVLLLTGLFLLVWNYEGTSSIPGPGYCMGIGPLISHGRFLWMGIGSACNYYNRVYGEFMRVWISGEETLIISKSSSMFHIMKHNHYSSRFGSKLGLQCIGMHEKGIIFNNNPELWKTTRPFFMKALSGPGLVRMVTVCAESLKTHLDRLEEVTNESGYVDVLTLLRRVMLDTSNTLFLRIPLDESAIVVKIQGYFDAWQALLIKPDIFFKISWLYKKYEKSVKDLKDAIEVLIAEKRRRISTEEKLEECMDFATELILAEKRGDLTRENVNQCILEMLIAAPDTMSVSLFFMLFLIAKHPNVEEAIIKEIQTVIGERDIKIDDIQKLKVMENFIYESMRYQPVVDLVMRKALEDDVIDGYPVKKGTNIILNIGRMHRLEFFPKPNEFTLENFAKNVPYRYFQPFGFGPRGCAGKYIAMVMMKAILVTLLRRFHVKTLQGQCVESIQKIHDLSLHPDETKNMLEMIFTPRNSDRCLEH

Cc1cc(O)c(C(C)(C)C)cc1C(C)(C)C
inactive: [2]
active: [1] 9.04 µM | [3] 5.29 µM | [4] 5.3 µM | [5] 9.79 µM | [6] 5.9 µM | CD40, CD40 (gene 958) 5.09 µM | CD69, CD69 (gene 969) 5.18 µM | [7] 7.3 µM | [8] 5.34 µM | [9] 10.2 µM | [10] 3.79 µM | [11] 6.3 µM

CCc1cc(Cc2cc(CC)c(N)c(CC)c2)cc(CC)c1N
active: [12] 1.7 µM

O=C(c1ccccc1)c1ccc(O)cc1O
active: [2] 0.726 µM | [14] 5 µM
not listed: [12] | [15]
inactive: all other assays above

NC(=O)C(F)(F)C(F)(F)C(F)(F)C(F)(F)C(F)(F)C(F)(F)C(F)(F)F
not listed: [12] | [13] | [14] | [15]
inactive: all other assays above

CCN(CC)c1ccc(C=O)cc1
not listed: [12] | [13] | [14] | [15]
inactive: all other assays above

Nc1cc([N+](=O)[O-])cc(Cl)c1O
not listed: [12] | [14]
inactive: all other assays above

O=C(O)C(F)(F)OC(F)(F)C(F)(F)OC(F)(F)C(F)(F)OC(F)(F)F
not listed: [12] | [14] | [15]
inactive: all other assays above

O=S(=O)(O)CCC(F)(F)C(F)(F)C(F)(F)C(F)(F)F
not listed: [12] | [14] | [15]
inactive: all other assays above

CC(C)(C)c1cc(CCC(=O)NCCCCCCNC(=O)CCc2cc(C(C)(C)C)c(O)c(C(C)(C)C)c2)cc(C(C)(C)C)c1O
not listed: [12] | [14] | [15]
inactive: all other assays above

CC(C)Nc1ccc(NC(C)C)c2c1C(=O)c1ccccc1C2=O
active: [12] 3.18 µM

CC1=CC2C3C=CC(C3)C2C1C (stereo unspecified)
active: [5] 31.3 µM | [14] 2.84 µM
not listed: [12]
inactive: all other assays above

O=C(O)C(F)(F)C(F)(F)C(F)(F)C(=O)O
not listed: [12] | [14] | [15]
inactive: all other assays above

CCOC(=O)CC(=O)C(F)(F)C(F)(F)F
not listed: [12] | [13] | [14] | [15]
inactive: all other assays above
